Measurements from PubChem BioAssay.
The source made the active and inactive calls.

Legend:
[1] = tested on: Plasmodium falciparum Sir2 (PF13_0152, Sir2A); assay: Plasmodium falciparum Sir2A binding compounds – biochemical, small-molecule microarray, 635 nm fluorescence, primary screen (AID 1098); conditions: fluorescence 635 nm, higher = more signal;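 further: score merges spot fluorescence intensity with its signal-to-noise ratio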
[2] = probe aDKK1 binding to arrayed compounds – biochemical, biotinylated probe, 635/667 nm fluorescence, primary screen (AID 1099); conditions: small-molecule microarray, higher = more signal;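 further: score merges 667nm spot fluorescence with signal to noise across triplicate slides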
[3] = probe aCHRDL2 binding to arrayed compounds – biochemical, biotinylated probe, 635/667 nm fluorescence, primary screen (AID 1100); conditions: small-molecule microarray, higher = more signal
[4] = change in splice reporter luminescence, either direction, cell-based, HEK293, spliceosome inhibition project, primary screen (AID 1101); conditions: HEK293 splicing luciferase reporter, 24 h, higher = more signal, called active from +8 up or from −8 down;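 further: HEK293 cells carrying a splicing-competent luciferase reporter gene; test concentration not given here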
[5] = target: Fibroblast growth factor 10 (Homo sapiens) (UniProt O15520); assay: compounds binding fibroblast growth factor 10 – biochemical, small-molecule microarray, 635 nm fluorescence, primary screen (AID 1102); conditions: FGF10 binding, fluorescence 635 nm, higher = more signal
Fibroblast growth factor 10 (Homo sapiens), sequence (O15520 whole entry, looked up): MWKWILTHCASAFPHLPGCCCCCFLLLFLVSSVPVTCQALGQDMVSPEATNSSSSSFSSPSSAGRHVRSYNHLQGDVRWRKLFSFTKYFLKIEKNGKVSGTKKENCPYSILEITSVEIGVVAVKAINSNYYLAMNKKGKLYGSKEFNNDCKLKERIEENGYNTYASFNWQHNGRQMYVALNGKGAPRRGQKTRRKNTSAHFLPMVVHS

[6] = tested on: glycogen synthase kinase-3 (GSK3A per assay name; protocol says GSK3B); assay: compounds binding glycogen synthase kinase-3 – biochemical, small-molecule microarray, 635 nm fluorescence, GSK3A, primary screen (AID 1103); conditions: fluorescence 635 nm, higher = more signal; further: the record names both GSK3A and GSK3B
[7] = target: Epidermal growth factor receptor (Homo sapiens) (UniProt P00533); assay: compounds binding epidermal growth factor receptor – biochemical, small-molecule microarray, 635 nm fluorescence, primary screen (AID 1104); conditions: EGFR binding, higher = more signal;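 further: score merges 667 nm emission intensity with spot signal to noise over triplicate slides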
Epidermal growth factor receptor (Homo sapiens), sequence (P00533 whole entry, looked up): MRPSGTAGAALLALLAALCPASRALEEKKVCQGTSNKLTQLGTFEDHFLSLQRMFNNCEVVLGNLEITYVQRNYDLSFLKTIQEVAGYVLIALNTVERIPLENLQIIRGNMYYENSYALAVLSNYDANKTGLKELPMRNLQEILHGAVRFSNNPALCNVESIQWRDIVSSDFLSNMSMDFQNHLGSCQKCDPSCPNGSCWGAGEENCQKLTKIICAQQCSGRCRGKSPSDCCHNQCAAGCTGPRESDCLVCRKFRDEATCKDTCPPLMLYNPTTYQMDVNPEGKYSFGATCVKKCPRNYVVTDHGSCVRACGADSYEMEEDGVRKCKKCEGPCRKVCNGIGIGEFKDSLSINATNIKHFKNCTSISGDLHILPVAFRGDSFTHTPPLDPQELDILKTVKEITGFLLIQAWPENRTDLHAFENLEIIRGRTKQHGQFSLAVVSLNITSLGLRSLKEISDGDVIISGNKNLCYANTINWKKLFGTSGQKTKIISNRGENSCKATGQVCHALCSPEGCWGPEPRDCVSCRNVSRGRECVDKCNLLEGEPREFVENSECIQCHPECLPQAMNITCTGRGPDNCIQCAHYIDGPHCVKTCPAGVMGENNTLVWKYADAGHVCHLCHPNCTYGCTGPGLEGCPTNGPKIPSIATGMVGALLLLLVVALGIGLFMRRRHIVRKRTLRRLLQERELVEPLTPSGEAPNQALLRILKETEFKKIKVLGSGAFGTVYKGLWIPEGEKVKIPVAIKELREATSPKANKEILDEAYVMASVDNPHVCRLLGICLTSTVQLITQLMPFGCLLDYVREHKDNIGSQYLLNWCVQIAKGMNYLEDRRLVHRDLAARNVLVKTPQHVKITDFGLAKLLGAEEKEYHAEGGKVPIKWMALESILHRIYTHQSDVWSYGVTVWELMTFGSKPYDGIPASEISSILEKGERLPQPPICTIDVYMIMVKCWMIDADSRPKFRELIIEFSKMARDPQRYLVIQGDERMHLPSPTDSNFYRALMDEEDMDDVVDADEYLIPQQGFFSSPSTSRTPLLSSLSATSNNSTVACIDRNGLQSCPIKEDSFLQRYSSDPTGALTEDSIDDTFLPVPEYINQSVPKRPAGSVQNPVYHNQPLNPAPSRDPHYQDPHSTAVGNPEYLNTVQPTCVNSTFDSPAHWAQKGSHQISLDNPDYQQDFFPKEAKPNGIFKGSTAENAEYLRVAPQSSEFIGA

[8] = target: Follistatin-related protein 3 (Homo sapiens) (UniProt O95633); assay: compounds binding follistatin-related protein 3 – biochemical, small-molecule microarray, 635 nm fluorescence, primary screen (AID 1105); conditions: FSTL3 binding, higher = more signal;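 further: score merges emission near 667 nm and signal to noise per printed spot across three slides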
Follistatin-related protein 3 (Homo sapiens), sequence (O95633 whole entry, looked up): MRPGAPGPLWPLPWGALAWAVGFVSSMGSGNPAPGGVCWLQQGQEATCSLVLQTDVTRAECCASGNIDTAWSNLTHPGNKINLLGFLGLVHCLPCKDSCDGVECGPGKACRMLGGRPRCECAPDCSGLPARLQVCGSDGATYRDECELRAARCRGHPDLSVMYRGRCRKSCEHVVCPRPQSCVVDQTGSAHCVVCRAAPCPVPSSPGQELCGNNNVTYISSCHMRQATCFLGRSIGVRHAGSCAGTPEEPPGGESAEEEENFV

[9] = target: Dickkopf-related protein 1 (Homo sapiens) (UniProt O94907); assay: small molecules binding DKK1 protein – biochemical, small-molecule microarray, 635 nm fluorescence scan, primary screen (AID 1106); conditions: higher = more signal;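 further: score merges emission near 667 nm with signal to noise over three replicate slides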
Dickkopf-related protein 1 (Homo sapiens), sequence (O94907 whole entry, looked up): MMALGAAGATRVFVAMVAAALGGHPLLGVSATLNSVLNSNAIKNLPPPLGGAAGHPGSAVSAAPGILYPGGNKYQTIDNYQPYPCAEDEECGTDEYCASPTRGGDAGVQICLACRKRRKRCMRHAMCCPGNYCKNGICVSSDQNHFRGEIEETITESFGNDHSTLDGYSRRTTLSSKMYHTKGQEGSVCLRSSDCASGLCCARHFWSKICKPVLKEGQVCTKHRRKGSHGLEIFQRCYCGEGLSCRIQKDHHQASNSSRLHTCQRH

[10] = tested on: Inhibin beta A chain (activin A); assay: small molecules binding activin A – biochemical, small-molecule microarray, 635 nm fluorescence scan, primary screen (AID 1107); conditions: INHBA, higher = more signal;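 further: mouse activin A protein probed at 4.33 µg/mL on printed slides; score merges bound-protein fluorescence near 667 nm with spot signal-to-noise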
[11] = tested on: Human papillomavirus type 1a protein E7 (residues 44-93); assay: small molecules binding HPV E7 44-93 – biochemical, small-molecule microarray, residues 44-93, 635 nm fluorescence, primary screen (AID 1108); conditions: fluorescence 635 nm, higher = more signal;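 further: E7 fragment applied at 1 µg/mL in TBST for 1 h at 4 C; score combines spot fluorescence with its signal to noise ratio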
[12] = hepatitis C replication reporter changes, two-sided – Huh7 cells, luciferase reporter, HCV replication inhibitor project, primary screen (AID 1109); conditions: Huh7 HCV replicon luciferase reporter, 48 h; higher = more signal;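 further: huh7 hepatoma cells harbouring a luciferase neomycin HCV replicon reporter; luciferase luminescence as measure of HCV replicon replication; test concentration not given here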
[13] = target: Left-right determination factor 2 (Homo sapiens) (UniProt O00292); assay: small molecules binding LEFTY2 protein – biochemical, small-molecule microarray, 635 nm fluorescence scan, primary screen (AID 1110); conditions: higher = more signal
Left-right determination factor 2 (Homo sapiens), sequence (O00292 whole entry, looked up): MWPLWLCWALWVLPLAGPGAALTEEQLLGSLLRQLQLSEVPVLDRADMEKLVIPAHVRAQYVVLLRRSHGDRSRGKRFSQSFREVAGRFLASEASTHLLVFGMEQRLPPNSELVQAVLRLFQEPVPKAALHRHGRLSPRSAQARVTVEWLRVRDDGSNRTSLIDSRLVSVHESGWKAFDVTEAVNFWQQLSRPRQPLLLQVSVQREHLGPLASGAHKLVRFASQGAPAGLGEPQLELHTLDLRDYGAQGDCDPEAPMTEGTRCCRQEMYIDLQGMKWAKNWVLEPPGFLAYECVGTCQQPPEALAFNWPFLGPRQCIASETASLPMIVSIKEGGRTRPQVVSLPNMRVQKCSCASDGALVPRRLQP

[14] = target: Calmodulin-1 (Homo sapiens) (UniProt P0DP23); assay: small molecules binding calmodulin-1 with EGTA – biochemical, small-molecule microarray, Cy5-labelled CALM1, profiling panel (AID 1111); conditions: Cy5-CALM1 binding fluorescence, higher = more signal;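 further: labelled calmodulin applied in Tris saline Tween buffer holding calcium plus EGTA and DTT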
[15] = target: Calmodulin-1 (Homo sapiens) (UniProt P0DP23); assay: small molecules binding Ca-loaded calmodulin-1 – biochemical, small-molecule microarray, Cy5-labelled CALM1, plus calcium, artefact control for SMM control-protein annotation, profiling panel (AID 1112); conditions: Cy5-CALM1 binding fluorescence, higher = more signal;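 further: score merges spot fluorescence with signal to noise from triplicate slides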
[16] = probe aWnt5a binding to arrayed compounds – biochemical, biotinylated probe, 635/667 nm fluorescence, primary screen (AID 1113); conditions: small-molecule microarray, higher = more signal;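 further: score merges 667 nm fluorescence intensity with signal-to-noise per printed feature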
[17] = probe aShh binding to arrayed compounds – biochemical, biotinylated probe, 635/667 nm fluorescence, primary screen (AID 1114); conditions: small-molecule microarray, higher = more signal;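 further: probe is biotin-labelled aShh protein from a stem cell growth factor screen; measures binding of labelled protein to compounds printed on the slide; score merges feature fluorescence at 667 nm with signal-to-noise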
[18] = probe aNog binding to arrayed compounds – biochemical, biotinylated probe, 635/667 nm fluorescence, primary screen (AID 1115); conditions: small-molecule microarray, higher = more signal;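 further: probe is biotinylated aNog protein used at 0.15 µg/mL for 1 h at 4 C; z-score combines 667 nm fluorescence of each spot with its signal to noise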
[19] = target: Torsin-1A-interacting protein 1 (Homo sapiens) (UniProt Q5JTV8); assay: compound microarray binding of lysate hLAP1 – cell lysate, small-molecule microarray, COS7 lysate, 635/667 nm fluorescence, primary screen (AID 1116); conditions: 635 nm fluorescence, higher = more signal
Torsin-1A-interacting protein 1 (Homo sapiens), sequence (Q5JTV8 whole entry, looked up): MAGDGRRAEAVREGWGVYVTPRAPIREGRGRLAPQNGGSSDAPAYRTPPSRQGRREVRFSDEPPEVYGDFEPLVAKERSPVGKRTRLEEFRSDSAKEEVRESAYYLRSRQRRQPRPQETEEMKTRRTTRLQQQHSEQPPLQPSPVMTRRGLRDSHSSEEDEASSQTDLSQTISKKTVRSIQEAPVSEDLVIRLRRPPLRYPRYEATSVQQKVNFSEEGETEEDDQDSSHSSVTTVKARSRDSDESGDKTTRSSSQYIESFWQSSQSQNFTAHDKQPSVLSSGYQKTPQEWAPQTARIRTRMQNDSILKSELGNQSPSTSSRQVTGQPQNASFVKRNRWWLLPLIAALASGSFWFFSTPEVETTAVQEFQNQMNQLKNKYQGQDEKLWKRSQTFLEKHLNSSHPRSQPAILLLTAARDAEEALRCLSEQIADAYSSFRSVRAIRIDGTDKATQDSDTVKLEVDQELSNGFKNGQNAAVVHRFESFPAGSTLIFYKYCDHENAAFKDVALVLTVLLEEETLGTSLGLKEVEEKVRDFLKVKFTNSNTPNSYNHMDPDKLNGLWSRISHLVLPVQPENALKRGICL

[20] = target: Alpha-bungarotoxin (Bungarus multicinctus) (UniProt P60615); assay: compounds binding labelled alpha-BTX control protein – biochemical, small-molecule microarray, Alexa647 label, 635/667 nm fluorescence, artefact control for SMM control protein annotation, profiling panel (AID 1117); conditions: alpha-BTX-A647 binding fluorescence, higher = more signal
Alpha-bungarotoxin (Bungarus multicinctus), sequence (P60615 whole entry, looked up): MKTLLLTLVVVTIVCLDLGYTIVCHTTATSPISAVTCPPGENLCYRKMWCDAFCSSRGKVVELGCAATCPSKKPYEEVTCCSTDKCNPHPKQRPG

Row | SMILES | composite z-score [1] | composite z-score [2] | composite z-score [3] | z-score [4] | composite z-score [5] | composite z-score [6] | composite z-score [7] | composite z-score [8] | composite z-score [9] | composite z-score [10] | composite z-score [11] | z-score [12] | composite z-score [13] | composite z-score [14] | composite z-score [15] | composite z-score [16] | composite z-score [17] | composite z-score [18] | composite z-score [19] | composite z-score [20]
1 | CCOC(=O)C[C@H]1[C@H](OC(=O)c2cc3ccccc3oc2=O)[C@@H](NC(=O)Cc2ccc(OC)cc2)c2cc(OCCCO)ccc2N1C(=O)c1ccc2ccccc2n1 | 0.195 | 0.0588 | -0.335 | 0.126 (inactive) | 1.28 | 0.372 | 0.409 | 0.889 | 0.578 | 0.155 | 0.178 | -0.664 | 0.774 | -0.0597 | -0.399 | 0.0257 | -0.214 | 0.0023 | 0.514 | 0.26
2 | O=C1NC(=O)C2C1C=CC(C(O)c1ccco1)N2Nc1ccccn1 (stereo not given) | 0.76 | -0.0191 | 0.0668 | 1.69 (inactive) | 0.32 | 0.03 | 0.217 | -0.374 | -0.172 | 1.01 | -0.45 | 0.314 | -0.111 | -0.334 | -0.0734 | -0.2 | 0.111 | -0.295 | 0.38 | 0.0104
3 | COC(=O)c1ccc([C@H](NC(=O)c2ccco2)[C@]2(C)C[C@H]2C2CCCCC2)cc1 | -1.05 | 0.642 | 1.06 | 2.43 (inactive) | -0.32 | -1.22 | -0.808 | -1.03 | -1.09 | 0.447 | -0.0855 | -0.978 | -1.6 | 1.51 | 1.39 | -0.096 | 0.142 | 1.46 | -0.101 | 0.351
4 | COCCCNC(=O)[C@@]1(Cc2ccccc2N=[N+]=[N-])COC(c2ccc(OCCCO)cc2)=N1 | 0.955 | 0.516 | 1.17 | 0.989 (inactive) | 0.475 | -0.331 | -0.027 | -0.121 | -0.599 | 1.61 | 1.44 | -0.899 | 0.185 | 1.43 | 0.414 | 0.0165 | 0.284 | 0.747 | 2 | 2.18
5 | C=C(C)C1CCC(C(O)C2C=CC3C(=O)N(C)C(=O)C3N2N2CCCCC2)CC1 (stereo not given) | 0.925 | 0.145 | 0.67 | 0.929 (inactive) | 0.853 | 1.3 | 1.16 | 1.35 | 0.986 | 1.42 | 1.44 | -0.385 | 0.67 | 0.949 | 0.763 | 0.048 | 0.413 | 0.751 | 0.555 | 1.89
6 | O=C1OCC=C[C@H]2OC34C=CCN(Cc5ccccc5)C(=O)[C@H]3N(CCCCCCO)C(=O)[C@@H]4[C@@H]12 (stereo not given in full) | 1.82 | -0.305 | 0.777 | 0.148 (inactive) | -0.735 | -0.868 | -0.825 | -0.608 | -1.03 | 0.652 | -1.08 | 0.141 | -1.19 | -0.274 | 0.466 | -0.161 | -0.0396 | -0.302 | 2.46 | -0.367
7 | CCCCCCCCCCC(O)C1C=CC2C(=O)N(C)C(=O)C2N1NC(=O)OC(C)(C)C (stereo not given) | 0.18 | -0.0906 | 0.0331 | 11.3 (active) | -0.737 | 0.386 | -0.0167 | -0.112 | -0.145 | 0.417 | 1.17 | -2.54 | 0.186 | 1.41 | 0.953 | -0.0684 | 0.445 | 0.3 | -0.122 | 0.294
8 | COc1cc2c(cc1O)C(C)N(Cc1ccc([N+](=O)[O-])o1)CC2 (stereo not given) | 1.38 | 0.749 | 0.879 | 0.286 (inactive) | 0.675 | 0.899 | -0.459 | 0.574 | -0.0673 | 1.31 | 1.28 | -0.616 | 0.0215 | 2.21 | 1.21 | 0.138 | -0.153 | -0.335 | 0.961 | 1.95
9 | C#CCN([C@@H](Cc1ccc(O)cc1)C(=O)OC)[C@@H](/C=C/C1CC1)[C@H](O)Cc1ccccc1 | -0.189 | -0.236 | -0.26 | 0.25 (inactive) | -0.251 | -0.689 | -0.0832 | 0.122 | 0.103 | 0.644 | -0.184 | -3 | -0.0906 | -0.634 | -1.04 | -0.0425 | -0.223 | -0.407 | 0.0583 | -0.0345
10 | CN1C(=O)C2C=CC(C(O)c3cccc4ccccc34)N(N3CCCCC3)C2C1=O (stereo not given) | 1.52 | 1.11 | 1.21 | 1.81 (inactive) | 0.595 | 1.31 | 0.396 | 1.09 | 0.353 | 0.784 | 0.817 | -0.474 | 0.349 | 2.23 | 1.02 | -0.027 | -0.0055 | 1.04 | 2.45 | 1.67
11 | [N-]=[N+]=NCc1ccccc1C[C@@]1(C(=O)N2CCOCC2)N=C(c2ccc(OCCCO)cc2)O[C@@H]1c1ccccc1 | 0.511 | 0.881 | 1.18 | -0.691 (inactive) | 1.03 | 1.28 | 0.0805 | -0.14 | -0.519 | 0.686 | 1.45 | -3.27 | 0.285 | 1.83 | 0.997 | 0.0597 | 0.412 | -0.549 | 2.09 | 0.916
12 | COc1ccc([Si](C)(C)[C@H]2[C@H](CC(=O)N(CCO)Cc3ccccc3)O[C@@]3(C(=O)N(Cc4cccc(N5CCOC5=O)c4)c4ccccc43)[C@@H]2C)cc1 | 1.18 | -0.21 | 0.0284 | -2.44 (inactive) | 0.0549 | 0.616 | 0.232 | 0.324 | 0.179 | 0.81 | 0.671 | -4.06 | 0.498 | 0.107 | -0.48 | -0.154 | -0.147 | -0.318 | 0.0843 | 0.429
